PubChem BioAssay (EPA / NIEHS)
Active and inactive are the calls of the source. The calls were made as follows: active = hit-call score of the fitted dose curve at least 0.9, where 1 is the maximum; inactive = score below 0.9.

Each compound was assayed against Heat shock factor protein 1 (Homo sapiens) (UniProt Q00613) (assay: ATG_HSE_CIS: Attagene CIS-FACTORIAL HepG2 Assay for human Heat Shock Transcription Factor 1 (HSE) (AID 2282953)). Details: HepG2 HSE cis-reporter, Attagene RNA transcription; actives raise or lower the signal.
Heat shock factor protein 1 (Homo sapiens), sequence (Q00613 whole entry, looked up): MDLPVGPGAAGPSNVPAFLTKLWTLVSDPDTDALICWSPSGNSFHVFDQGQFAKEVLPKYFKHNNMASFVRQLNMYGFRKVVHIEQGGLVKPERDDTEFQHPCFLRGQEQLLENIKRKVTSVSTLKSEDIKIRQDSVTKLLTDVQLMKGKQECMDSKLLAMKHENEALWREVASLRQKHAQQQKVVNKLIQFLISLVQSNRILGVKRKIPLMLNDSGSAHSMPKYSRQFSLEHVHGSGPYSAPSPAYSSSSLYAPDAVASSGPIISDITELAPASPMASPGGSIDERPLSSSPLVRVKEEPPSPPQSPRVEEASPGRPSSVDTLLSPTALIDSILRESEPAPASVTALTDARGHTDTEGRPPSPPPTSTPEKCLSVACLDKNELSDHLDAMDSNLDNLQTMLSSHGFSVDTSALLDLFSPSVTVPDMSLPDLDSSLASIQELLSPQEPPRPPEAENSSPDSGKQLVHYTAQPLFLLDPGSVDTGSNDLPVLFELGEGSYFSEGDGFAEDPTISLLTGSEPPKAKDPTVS
Procedure: ATG_CIS is a cell-based, multiplexed-readout assay that uses HepG2, a human liver cell line, with measurements taken at 24 hours after chemical dosing in a 24-well plate.ATG_HSE_CIS is one of 52 assay component(s) measured or calculated from the ATG_CIS assay. It is designed to make measurements of mRNA induction, a form of inducible reporter, as detected with fluorescence intensity signals by Reverse transcription polymerase chain reaction (RT-PCR) and Capillary electrophoresis technology.Data from the assay component ATG_HSE_CIS was analyzed into 1 assay endpoint. This assay endpoint, ATG_HSE_CIS, was analyzed with bidirectional fitting relative to DMSO as the negative control and baseline of activity. Using a type of inducible reporter, measures of mRNA for gain or loss-of-signal activity can be used to understand the reporter gene at the transcription factor-level as they relate to the gene HSF1. Furthermore, this assay endpoint can be referred to as a primary readout, because this assay has produced multiple assay endpoints where this one serves a reporter gene function. To generalize the intended target to other relatable targets, this assay endpoint is annotated to the dna binding intended target family, where the subfamily is heat shock protein.
Human liver HepG2 cells are transiently transfected with multiple reporter transcription units (MRTUs) in 6-well plates using FuGene 6 reagent (Roche; 3 ml FuGene/1 mg DNA). The MRTU constructs are regulated by a cis-regulating element (promoter). […] A major difference between the CIS and TRANS system is that in CIS activities of endogenous TFs are measured, whereas the TRANS assay evaluates changes in activities of exogenous, chimeric NR-Gal4 proteins. […] At the end of 24 hour incubation, total RNA was isolated using TriZol reagent (Invitrogen). The isolated RNA is then reverse-transcribed using oligo(dT) primer and Mo-MLV reverse transcriptase (Invitrogen) with DNAse I (Ambion) treatment for 30 min. The one-tenth of the produced cDNA was amplified by PCR using Taq DNA polymerase (Invitrogen) and two reporter sequence-specific primers. The PCR products were fluorescently labeled by primer extension with 6-arboxyfluorescein (6-FAM) 5'-labeled reporter sequence-specific primer (2 min at 95 C, 20 s at 68 C and 10 min at 72 C) and these products were digested with 5U of HpaI (New England Biolabs) for 2h at 37 C. The fragments were purified using Qiaquick PCR columns (Qiagen), analyzed on an ABI 3130xL genetic analyzer (Applied Biosystems) with peak positions identified by using a set of X-rhodamine (ROX)-labeled MapMarker1000 molecular weight standards (BioVentures). The raw capillary electrophoresis data was processed using Attagraph software (Attagene).
For `CCCCN1C(=O)[C@@H]([C@H](O)C2CCCCC2)NC(=O)C12CCN(Cc1ccc(Oc3ccc(C(=O)O)cc3)cc1)CC2`, the outcome was “inactive”.
With `C[C@]12C=CC(=O)C=C1CC[C@H]1[C@@H]3C[C@@H](O)[C@](O)(C(=O)CO)[C@@]3(C)C[C@H](O)[C@@]12F` the outcome was “inactive”.
In the case of `COS(C)(=O)=O`, the outcome is reported as “inactive”.
In the case of `CCCCCCCCCCCCCCO`, the AC50 is reported as 117 µM (active).
With `c1ccc(C(O[C@@H]2CCCN(CCc3ccc4c(c3)OCO4)C2)c2ccccc2)cc1` the AC50 was 55 µM (active).
In the case of `O=S1(=O)CCCO1`, the outcome is reported as “inactive”.
`CCc1cccc(CC)c1N` was tested, and the outcome was “inactive”.
`Cc1nc(-c2ccccn2)ncc1C(=O)Nn1cc(C)c2cc(F)ccc21` was tested, and the outcome was “inactive”.
With `NC(=O)N1c2ccccc2C=Cc2ccccc21` the outcome was “inactive”.
For `CCCCC(CC)C(=O)OCCOCCOCCOC(=O)C(CC)CCCC` (stereo not given), the outcome was “inactive”.
For `CCCOc1ccc(S(=O)(=O)N2CCN(CC)CC2)cc1-c1nc2c(CC)n(Cc3ccccn3)nc2c(=O)[nH]1`, the outcome was “inactive”.
With `FC(F)C(F)(F)COCC1CO1` (stereo not given) the outcome was “inactive”.
`Nc1ccn([C@@H]2O[C@H](CO)[C@@H](O)[C@@H]2O)c(=O)n1` was tested, and the outcome was “inactive”.
In the case of `c1ccc2ncccc2c1`, the outcome is reported as “inactive”.
`NC(N)=O` was tested, and the outcome was “inactive”.
For `COc1cc2c(c(OC)c1OC)-c1ccc(OC)c(=O)cc1[C@@H](NC(C)=O)CC2`, the outcome was “inactive”.
For `O=S(=O)(O)CCC(F)(F)C(F)(F)C(F)(F)C(F)(F)C(F)(F)C(F)(F)F`, the outcome was “inactive”.
For `CCCCCCCCCCCCCCCCOS(=O)(=O)O`, the outcome was “inactive”.
`O=C(N[C@H](CO)[C@H](O)c1ccc([N+](=O)[O-])cc1)C(Cl)Cl` was tested, and the outcome was “inactive”.
In the case of `CCCCCCOC(=O)CC(CC(=O)OCCCCCC)(OC(=O)CCC)C(=O)OCCCCCC`, the outcome is reported as “inactive”.
With `OC(Cn1cncn1)(Cn1cncn1)c1ccc(F)cc1F` the outcome was “inactive”.
With `CC1(C)C(=O)N(Cl)C(=O)N1Cl` the outcome was “inactive”.
In the case of `NNC(=O)c1ccncc1`, the outcome is reported as “inactive”.
`CCCC(CCC)C(=O)O` was tested, and the outcome was “inactive”.
In the case of `CCN(CC)C(=S)SSC(=S)N(CC)CC`, the AC50 is reported as 111 µM (active).
With `CCOc1ccc2[nH]cc(C(=O)NCc3ccccc3)c(=O)c2n1` the outcome was “inactive”.
In the case of `Cc1nccn1-c1ccc(Sc2cccc(C3(C(N)=O)CCOCC3)c2)cc1`, the outcome is reported as “inactive”.
In the case of `FC(F)(F)COC(OCC(F)(F)F)OCC(F)(F)F`, the outcome is reported as “inactive”.
In the case of `O=C(O)c1cccc(C(=O)O)c1`, the outcome is reported as “inactive”.
With `CC(=O)c1ccccc1` the outcome was “inactive”.
For `CCCCCCCC/C=C\CCCCCCCC(=O)OC[C@@H](O)[C@H]1OC[C@H](O)[C@H]1O`, the outcome was “inactive”.
`Cn1c(=O)c2[nH]cnc2n(C)c1=O` was tested, and the outcome was “inactive”.
With `O=C(O)c1ccc2c(c1)nc(C(=O)NC1CCN(C3CC3)CC1)n2Cc1cc(-c2ccc(Cl)s2)on1` the outcome was “inactive”.
In the case of `NC(=O)N(O)[C@@H]1COc2cc(OCc3ccccc3)ccc21`, the outcome is reported as “inactive”.
With `Cc1cccc(O)c1C` the outcome was “inactive”.
In the case of `NCC(F)(F)C(F)(F)C(F)(F)C(F)(F)F`, the outcome is reported as “inactive”.
For `c1ccc2c(c1)-c1cccc3c1c-2cc1ccccc13`, the outcome was “inactive”.
In the case of `COCc1nnc(-c2ccc[n+]([O-])c2)n1-c1c(Cl)c(Cl)cc2[nH]c(=O)c(=O)[nH]c12`, the outcome is reported as “inactive”.
With `CCCCCOC(C)=O` the outcome was “inactive”.
With `CCCCCCCCCC` the outcome was “inactive”.
